Abeta yeast res: qHTS for compounds that reverse cellular toxicity of Amyloid beta (A-beta) peptide in yeast: Primary Screen | yeast expressing A-beta42, growth rescue, OD600, 48 h; response scale: 0% DMSO, 100% iron-clioquinol control | Potency, µM (highest dose often 46.1 µM), actives largely listed as activators | 0.063% of 410,000 active; note: nearly all actives have a fitted effect of over 55% in size
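Yeast A-beta toxicity model in growth medium with pinned compounds, 48 h at 30 C; growth read as absorbance at 600 nm. Normalized to FeCl3/clioquinol equimolar mix (positive) and DMSO (negative).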
MBNL1-CUG inh: qHTS Assay for Inhibitors of MBNL1-poly(CUG) RNA binding; Muscleblind-like protein 1 (Homo sapiens), Q9NR56; TR-FRET MBNL1-His/biotin-(CUG)12 binding, 665/545 ratio; Potency, µM (doses to about 57.5 µM), for the others: at the top dose activity change, negative = inhibition, usual class: inhibitors; 0.036% of 280,000 active; AID 2675, 2010; active = well fitted inhibition curve with a large enough effect in the signal ratio, with a control signal flat, not every such curve was filed as active; inconclusive = small, poorly fitted or top-dose-only effect, or effect the other way, or a change in a side signal; inactive = no such curve, though single readings can be large or run the other way; the % refers to the signal ratio; note: % is set by controls: 0 for no effect and ±100 for the full control effect
Target sequence (Q9NR56 whole entry, looked up): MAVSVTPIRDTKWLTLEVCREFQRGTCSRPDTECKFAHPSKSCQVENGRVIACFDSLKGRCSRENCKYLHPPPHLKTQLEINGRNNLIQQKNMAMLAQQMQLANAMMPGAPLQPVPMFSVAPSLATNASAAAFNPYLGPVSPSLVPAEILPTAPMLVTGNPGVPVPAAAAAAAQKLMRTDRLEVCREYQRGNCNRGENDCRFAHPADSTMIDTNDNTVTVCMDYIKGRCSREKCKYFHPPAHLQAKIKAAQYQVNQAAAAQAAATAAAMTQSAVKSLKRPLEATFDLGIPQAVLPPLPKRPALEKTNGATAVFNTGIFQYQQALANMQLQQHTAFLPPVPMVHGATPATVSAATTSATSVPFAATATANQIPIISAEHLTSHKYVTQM
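Compounds (final 92 nM to 58 uM) are added to His-tagged MBNL1 and biotin-(CUG)12, then terbium anti-His antibody and streptavidin-XL665 (5 nM final). After 60 min at room temperature, the 665/545 nm ratio is read.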
TDP-43 yeast inh: qHTS of TDP-43 Inhibitors. TDP-43 expressing yeast growth rescue, BacTiter-Glo, 24 h. 1.8% of 410,000 active. AID 652104, 2013. Potency, µM (titrated, usually from 46.1 µM), for inactives: at the top dose growth rescue (activation), usual class: activators; note: % of control where 0% means no effect; nearly all actives have a fitted effect of over 50% in size
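In this qHTS, compounds that restore growth of yeast expressing TDP-43 appear as activators. Cells (OD600=0.02, galactose medium, raffinose-pregrown) are incubated with compound 24 hr at 30 deg C and growth is quantified by BacTiter-Glo.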
Glioma ERSR ind: qHTS for Inducers of the Endoplasmic Reticulum Stress Response (ERSR) in Human Glioma: qHTS; Potency, µM, for inactives: top-dose activation, most hits filed as activators; 0.02% of 420,000 active; AID 602332, 2012; U87-MG GRP78 promoter luciferase reporter, 16 h; note: series mostly up to about 76 µM; % of control where 0% means no effect; nearly all actives have a fitted effect of over 35% in size
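Stably transfected U87-MG human glioma cells carrying a GRP78-based luminescent sensor were seeded at 1000 cells/well, pin-dosed with compounds and incubated 16 h. Luciferase reagent was then added, and end-point luminescence was read after 10 min at room temperature.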
aSyn rescue: qHTS of alpha-syn Inhibitors | Yeast expressing alpha-synuclein, growth rescue, BacTiter-Glo, 24 h | Potency, µM (top dose mostly 46.1 µM), without a hit: at the top dose growth rescue (activation), usual class: activators | 0.14% of 370,000 active; note: % of control where 0% means no effect; nearly all actives have a fitted effect of over 65% in size
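Rescue of yeast growth: cells expressing toxic alpha-synuclein, induced in galactose at OD600 0.02, incubated with compound 24 h at 30 C. ATP luminescence quantified growth; inhibitors of toxicity appear as activators.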
FUS suppressor: qHTS for Suppressors of FUS Proteinopathy: Primary screen using FUS-linked yeast assay; AID 1347120, 2019; Potency, µM (titrated, usually from 76.6 µM), usual class: activators; 0.24% of 390,000 active; S. cerevisiae FUS-expressing, growth rescue, OD600, 24 h;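 note: plate controls were DMSO vehicle for no effect and reference control for full effect; nearly all actives have a fitted effect of over 55% in size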
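Yeast FUS proteinopathy model; galactose-induced FUS (2%), starting OD 0.005. Cpds in dilution series, 24hr, 30C, 99% humidity. Abs 600 nm growth. Pos ctrl CP55940 (top 92uM final); neg ctrl DMSO.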
Numbers without * were called inactive. In the library only some 2% were active in any assay of this set; here they are far more common. Unless noted, calls come from the whole dose curve; as a rule, active = well fitted curve in the direction sought with a large enough effect; inconclusive = small, poorly fitted or top-dose-only effect, or another doubt; inactive = no such curve, though single readings can be large; an effect the other way counts as inactive or inconclusive. Potency is the fitted concentration of half-maximal effect.

Screening O=C1CSC(=S)N1c1cccc(O)c1 returned Abeta yeast res inactive, MBNL1-CUG inh 2%, TDP-43 yeast inh -5%, Glioma ERSR ind -8%, aSyn rescue inconclusive and FUS suppressor inactive.
Screening COc1ccc(N2CCN(C(=O)c3cc4c(-c5ccccc5F)nn(C)c4s3)CC2)cc1 returned Abeta yeast res inactive, TDP-43 yeast inh 20µM*, Glioma ERSR ind 1% and FUS suppressor inconclusive.
`COc1ccccc1C(=O)NCCSCc1ccccc1Cl` gave Abeta yeast res inactive, MBNL1-CUG inh 3%, TDP-43 yeast inh 13µM*, Glioma ERSR ind 5%, aSyn rescue -10% and FUS suppressor inactive.
Screening Cn1ccc2c(-c3ccc(F)nc3)cc3c(c21)C1CCC3O1 (configuration not stated) returned Abeta yeast res inactive, TDP-43 yeast inh inconclusive, Glioma ERSR ind -1%, aSyn rescue 1% and FUS suppressor inactive.
For CCCC(=O)N1CCC1(C)C(=O)NS(=O)(=O)c1ccc(OC)cc1 (configuration not stated) the results were Abeta yeast res inactive, TDP-43 yeast inh -5%, Glioma ERSR ind -6%, aSyn rescue -12% and FUS suppressor inactive.
For Cc1cc(Nc2ccccc2C)n2nc(Cc3ccc(Cl)cc3)nc2n1 the results were Abeta yeast res inactive, TDP-43 yeast inh 18µM*, Glioma ERSR ind -1% and FUS suppressor inactive.
For S=C(NCC1CCCO1)c1ccc(Br)cc1 (configuration not stated) the results were Abeta yeast res inactive, MBNL1-CUG inh 4%, TDP-43 yeast inh 11µM*, Glioma ERSR ind 5%, aSyn rescue -8% and FUS suppressor inactive.
Screening Cc1c(C(=O)Nc2ccccc2)cnn1-c1ccccc1 returned Abeta yeast res inactive, TDP-43 yeast inh 0%, Glioma ERSR ind -3%, aSyn rescue 0% and FUS suppressor inactive.
For O=S(=O)(NCC(c1ccco1)S(=O)(=O)c1cccs1)c1ccccc1 (configuration not stated) the results were Abeta yeast res inactive, TDP-43 yeast inh inconclusive, Glioma ERSR ind 1% and FUS suppressor inactive.
COC(=O)C1CCN(C(=O)COc2cc3sc(C)nc3c3sccc23)CC1 was read as Abeta yeast res inactive, MBNL1-CUG inh -2%, TDP-43 yeast inh 20µM*, Glioma ERSR ind -4%, aSyn rescue 1% and FUS suppressor inactive.
`O=C(COCc1cc(-c2ccc3c(c2)OCO3)on1)NCc1ccc(F)cc1` gave Abeta yeast res inactive, TDP-43 yeast inh 28%, Glioma ERSR ind -3% and FUS suppressor inactive.
For COc1ccc(-c2ccc(C(=O)Nc3cccc(F)c3)c3occc23)c(C)c1 the results were Abeta yeast res inactive, TDP-43 yeast inh 26%, Glioma ERSR ind -1%, aSyn rescue -17% and FUS suppressor inactive.
For CC1(C(=O)NCc2ccc(Cl)cc2)CCN1C(=O)Cc1ccc(Cl)cc1Cl (configuration not stated) the results were Abeta yeast res inactive, TDP-43 yeast inh 32µM*, Glioma ERSR ind -1%, aSyn rescue inconclusive and FUS suppressor inactive.
Cn1nc(C(=O)N2CCN(c3ccccc3)CC2)c2c1-c1ccccc1SC2 was read as Abeta yeast res inactive, TDP-43 yeast inh inconclusive, Glioma ERSR ind -3% and FUS suppressor inactive.
Screening ON=C(CCc1ccccc1)c1ccccc1 returned Abeta yeast res inactive, TDP-43 yeast inh 16µM*, Glioma ERSR ind 3%, aSyn rescue 12% and FUS suppressor inactive.
`CCCC(=O)c1ccc(N2CCN(C(=O)c3ccccc3)CC2)c(F)c1` gave Abeta yeast res inactive, MBNL1-CUG inh 1%, TDP-43 yeast inh inconclusive, Glioma ERSR ind -4%, aSyn rescue -6% and FUS suppressor inconclusive.
`COc1ccc(-c2ccc(CCC(=O)O)o2)cc1` gave Abeta yeast res inactive, MBNL1-CUG inh -15%, TDP-43 yeast inh 10µM*, Glioma ERSR ind -11%, aSyn rescue inconclusive and FUS suppressor inconclusive.
`Cc1ccc(O)c(C(C)c2c[nH]c3ccccc23)c1` (configuration not stated) gave FUS suppressor inactive.

Screens (PubChem)
